Experimental data from the supplement of paper PMC7156485.
“And” between values parts separate entries of the source, which are not always exact repeats. Identical values can stand only once. ± gives the standard deviation of the averaged measurements.

Legend:
Settings in all cases: concentration: 10 µM; 24 h
[1] = test system: HCC1569; test: cell number relative to DMSO (% of DMSO); higher = more cells (less growth inhibition / toxicity)
In short: (§1)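 HCC1569 and TDF cells were seeded at 800 per well in 384-well plates in RPMI with 10% FBS and treated with compounds at 10 µM for 24 h at 37 °C, in triplicate. After fixation in 3.7% formaldehyde, cells were stained with a rabbit anti-H1.0 antibody, an AlexaFluor 647 secondary and DAPI, and six fields per well were imaged at ×10. H1.0 nuclear intensity or cell number is given as percent of the plate control, using the median of replicates, with HCC1569 values smoothed for positional effects.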

[2] = test system: TDF; test: as above
In short: as §1

[3] = test system: TDF; test: H1.0 immunofluorescence intensity relative to DMSO (% of DMSO); higher = stronger H1.0 induction, active = 120 or more
In short: as §1

[4] = test system: HCC1569; test: H1.0 immunofluorescence intensity relative to DMSO (% of DMSO); higher = stronger H1.0 induction, active = 140 or more
In short: as §1
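Wherever H1.0 immunofluorescence intensity relative to DMSO is given: TDF is a line of transformed human dermal fibroblasts of mesenchymal origin.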
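Wherever cell number relative to DMSO is given: TDF denotes transformed human dermal fibroblasts of mesenchymal origin.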

SMILES | cell number [1] | cell number [2] | H1.0 immunofluorescence intensity [3] | H1.0 immunofluorescence intensity [4]
COC(=O)CNC(=O)C(=O)OC [methyl 2-(2-methoxy-2-oxoethylamino)-2-oxoacetate] | 96.5 | 109 | 99.2 (inactive) | 101 (inactive)
CN1CCc2cc3c(cc2C(=O)Cc2ccc4c(c2C1)OCO4)OCO3 [Protopine] | 99.4 | 108 | 97.6 (inactive) | 92.4 (inactive)
CC(C)NCC(O)c1ccc(NS(C)(=O)=O)cc1.Cl (racemic) | 108 | 100 | 92.6 (inactive) | 99.1 (inactive)
CC1(C)CCC2=C(O1)c1ccccc1C(=O)C2=O [beta-Lapachone] | 59.7 ± 36 | 25.4 ± 9.7 | 114 (inactive) | 111 (inactive)
CCCCc1ncc(C=C(Cc2cccs2)C(=O)O)n1Cc1ccc(C(=O)O)cc1.CS(=O)(=O)O [Eprosartan mesylate] | 97.1 | 91.7 | 96.4 (inactive) | 97.4 (inactive)
COc1cc(/C=C/C(=O)CC(=O)/C=C/c2ccc(O)cc2)ccc1O | 66.5 | 66.7 | 98.3 (inactive) | 161 (active)
CNC(C)C1CCC(N)C(OC2C(N)CC(N)C(OC3OCC(C)(O)C(NC)C3O)C2O)O1 (configuration not stated) [Gentamycin] | 100 | 95.4 | 95 (inactive) | 117 (inactive)
CCN(CC)CCNC(=O)c1cc(Cl)c(N)cc1OC [Metoclopramide] | 102 | 105 | 97.1 (inactive) | 108 (inactive)
CC1(C)CCC(C)(C)c2cc(C(=O)Nc3ccc(C(=O)O)cc3)ccc21 | 101 | 104 | 91.8 (inactive) | 109 (inactive)
CCOC(=O)c1c(C)[nH]c(C=C2C(=O)Nc3ccccc32)c1C [VEGF Receptor 2 Kinase Inhibitor I] | 100 | 97.1 | 94.2 (inactive) | 103 (inactive)
Clc1ccc(C(Cn2ccnc2)OCc2csc3c(Cl)cccc23)c(Cl)c1 (configuration not stated) [Sertaconazole] | 95 | 97.9 | 91.4 (inactive) | 114 (inactive)
O=C([O-])CCC(NC(=O)c1ccccc1C(=O)[O-])C(=O)[O-].[Na+].[Na+].[Na+] [Phthalamoyl-L-glutamic acid trisodium] | 61.8 | 103 | 89.2 (inactive) | 170 (active)
CCCCCC=CCC(O)C=CC=CCC=CCCCC(=O)O (configuration not stated) | 105 and 98 | 95.5 and 90.4 | 92.5 (inactive) and 96.7 (inactive) | 98.4 (inactive) and 99.8 (inactive)
Cn1cnc2c(NCc3ccccc3)nc(NCCO)nc21 [Olomoucine] | 100 | 121 | 98.6 (inactive) | 94.1 (inactive)
O=c1cc(-c2ccc(O)cc2)oc2cc(OC3OC(CO)C(O)C(O)C3O)cc(O)c12 (configuration not stated) [Apigenin-7-glucoside] | 98.2 | 99.3 | 93.7 (inactive) | 91 (inactive)
CN1CCc2cc(Cl)c(O)cc2C(c2ccccc2)C1.Cl (configuration not stated) | 103 | 104 | 88.5 (inactive) | 94.6 (inactive)
OC1C=CC(Br)C(O)C1O (mixture of isomers) [6-Bromo-4-cyclohexene-1,2,3-triol Mixed Isomers] | 99.9 | 105 | 97.5 (inactive) | 112 (inactive)
COc1ccc(CCN(C)CCc2ccc(OC)c(OC)c2)cc1OC.Cl [YS-035 hydrochloride] | 99.4 | 108 | 96.6 (inactive) | 98.3 (inactive)
Cl.c1ccc2nc(C3=NCCN3)ccc2c1 [BU224 hydrochloride] | 101 | 110 | 95 (inactive) | 100 (inactive)
Cl.c1ccc(C2CN3CCSC3=N2)cc1 (configuration not stated) [Tetramisole hydrochloride] | 99.8 | 114 | 91.7 (inactive) | 105 (inactive)
Cc1ccc(NC2=CC(=O)c3sc(C)nc3C2=O)cc1 | 27.9 | 14.5 | 122 (active) | 104 (inactive)
Cc1cn2cc(C(=O)N(C)CCO)cc(N[C@@H]3CCOc4cccc(C)c43)c2n1 | 97.8 | 104 | 94 (inactive) | 106 (inactive)
CC(C)(Oc1ccc(C2CC2(Cl)Cl)cc1)C(=O)O (configuration not stated) [Ciprofibrate] | 104 | 110 | 97.8 (inactive) | 98.1 (inactive)
